Measurements as given in PubChem BioAssay (NCI).
Compounds without any hit were thinned out: in the full panel of roughly 83,000, 20% have a hit.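 Negative percent growth values reflect cell death: -40 means 40% of the cells present at the start died, and -100 means all died.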 Unmarked numbers belong to inactive results. Active and inactive are the calls of the source. How the source made its calls: active means growth percent below 10; inactive means the rest.

Test system: HL-60(TB) leukemia
Assay: NCI-60 one-dose screen, 48 h (100 = growth as untreated, 0 = no growth, -100 = all killed)
Conditions: 10 µM unless noted

| Structure (SMILES) | growth |
| --- | --- |
| c1cc(NCCc2ccncc2)nc(-n2cnc3ccccc32)c1 | 67.7% |
| CCOC(=O)c1c(C)oc2ncnc(N3CCN(C(=O)COc4ccc(C(C)(C)C)cc4)CC3)c12 | 73.9% |
| Cc1cccc2c(Nc3ccc(NS(C)(=O)=O)cc3)c3ccc([N+](=O)[O-])cc3nc12 | -27.2% (active) |
| Cc1cc2c(-c3nc4ccccn4c3N)c(O)c(O)cc2c(O)c1-c1c(C)cc2c(-c3nc4ccccn4c3N)c(O)c(O)cc2c1O | 9.95% (active) |
| C/C(=C(/c1ccccc1)c1ccc(OCC(O)CN2CCOCC2)cc1)c1ccccc1 (stereo not drawn) | 60.7% |
| OC(Cc1cc(CC(O)(C(F)(F)F)C(F)(F)F)nc(CC(O)(C(F)(F)F)C(F)(F)F)c1)(C(F)(F)F)C(F)(F)F | -24.5% (active) |
| COc1ccc(NS(=O)(=O)c2ccc(-c3cnc(C4CC4)o3)cc2)cc1 | 76.3% |
| NNc1c2ccccc2nc2ccccc12 | 9.09% (active) |
| Cc1ccc(S(=O)(=O)c2nc(-c3ccccc3)oc2Sc2nc3ccccc3s2)cc1 | 71.9% |
| Cc1ccc(Oc2c(/C=N/NC(=O)Cn3c(=O)sc4ccccc43)c(C)nn2-c2ccccc2)cc1 | 4.2% (active) |
| O=S(=O)(NCCNc1cc(-c2cn(-c3ccccc3)nc2-c2cccc(O)c2)ccn1)c1ccc(C(F)(F)F)cc1 | 8.76% (active) |
| NC(=O)Nc1cc(-c2cccc(F)c2)sc1C(=O)N[C@H]1CCCNC1 | -29.9% (active) |
| COc1c(C(C)=O)c(OCCCCOc2c(C(C)=O)c(OC)c3ccoc3c2OC)c(OC)c2occc12 | 57.4% |
| CSc1ccccc1C#C/C=C\C#Cc1ccccc1N1CCCCC1=O | 107% |
| COc1ccc2c(c1)c(-c1nc(-c3c[nH]c4ncccc34)cs1)cn2C | 63.5% |
| Nc1ccc(Cl)c([N+](=O)[O-])c1 | 118% |
| COC(=O)c1c2c(c(C)[n+]([O-])c1C)C(=O)C=C(NCc1cccc(OC)c1)C2=O | -37.3% (active) |
| CC1=NN(c2ccc(S(=O)(=O)O)cc2Cl)C(=O)C1 | 143% |
| O=[N+]([O-])c1ccc(-c2cc3c(Nc4ccc(Sc5nc6ccccc6s5)c(Cl)c4)ncnc3s2)cc1 | 21.6% |
| CC1C(=O)CCCC1=O | 118% |
| OC(c1cc(-c2cccc(Cl)c2)nc2ccccc12)C1CCCCN1 (stereo not drawn) | -63.1% (active) |
| COc1ccc2nc3cc(Cl)ccc3c(NCCCNCCC(C)O)c2c1 (stereo not drawn) | -38.1% (active) |
| CC(=O)c1cc(Br)ccc1O | 101% |
| COc1cc([C@@H](CCO)C[C@H](C)c2ccc3ccccc3c2)cc(OC)c1OC | 6.14% (active) |
| O=S(=O)(NCCCNc1nccc(-c2c(-c3cccc(F)c3)nc3sccn23)n1)c1cccc2ccccc12 | 53.9% |
| O=[N+]([O-])c1ccc(NC(=S)N/N=C/c2cc3ccccc3n3nnnc23)cc1 | 27.4% |
| CN1CCN(CC(=O)Nc2cccc(-n3cc(-c4ccncc4)c(-c4ccc(Cl)c(O)c4)n3)c2)CC1 | 5.27% (active) |
| O=C(N/N=C/c1ccc(Cl)cc1Cl)c1ccc2nc(-c3ccc(Cl)cc3)[nH]c2c1 | 5.77% (active) |
